Data reported in ChEMBL document CHEMBL3988442, “University of Dundee, Small-Polar-MMV Screening Library” (2021).
The campaign covered roughly 48,000 compounds. About 13,000 (27%) showed an effect of 50% or more. This is one part of the list.

system: Wolbachia pipientis; experiment: Anti-Wolbachia Cell-Based Screen; assay type: functional; set-up: scale not given: in the data most compounds retested in dose-response had high values; settings: 5 µM

| SMILES | Percent Effect |
| --- | --- |
| C[C@@H]1CN(C2(C(=O)N3CC[C@H](O)C3)Cc3ccccc3C2)C[C@H](C)O1 | 3.055% |
| NC(=O)N1CCC2(CCN(C(=O)c3cccnc3)CC2)C1.O=C(O)C(F)(F)F | 118.8% |
| Cc1cc(C)c(CNC(=O)NC2CCN(C(=O)C(C)C)CC2)c(C)c1 | 11.56% |
| Cc1nc2cc(=O)[nH]n2c(C)c1CNC(=O)c1cnn(C(C)(C)C)c1 | -22.93% |
| CCn1ncnc1C(C)NC(=O)C1CCN(Cc2ccco2)CC1 (centres undefined) | -16.37% |
| Cc1cc(C(=O)NCC(O)c2ccc(Cl)s2)c(C)o1 (centres undefined) | -36.26% |
| COc1cc(N(C)Cc2noc(CC(C)C)n2)ncn1 | 117.3% |
| Cc1nc(-c2ccccc2)n(CC(=O)NC2CCCCC2)n1 | 105.1% |
| O=C1CN(C(=O)c2cc(Cl)ccc2F)c2ccncc2N1 | -25.93% |
| Clc1ccc(OCCCN2CCOC(Cn3cncn3)C2)cc1 (centres undefined) | 88.34% |
| CC(C)Oc1ncc(C(=O)N2CCC(N(C)C)CC2)cc1Cl | -24.51% |
| O=C(O)C(F)(F)F.O=C(O)C(F)(F)F.O=C(O)C(F)(F)F.c1ccc(Cn2cc3c(n2)C(CNCc2ccco2)OCC3)nc1 (centres undefined) | -0.4855% |
| Cc1ccc(-c2nc(CN3CCn4c(nnc4C4CC4)C3)cs2)o1 | 3.918% |
| CC(CCN1CCC(n2cc(CCO)nn2)CC1)c1ccccc1 (centres undefined) | 92.59% |
| Cc1nc(CN2CCN(C(=O)CCc3cccnc3)CC2)no1 | -0.7807% |
| N#Cc1ccc(S(=O)(=O)NC(=O)c2ccc3c(c2)COC3)cc1 | -13.21% |
| c1ccc(COCCN2CCc3[nH]cnc3C2c2ccco2)cc1 (centres undefined) | -0.996% |
| COCCN1C(=O)CC[C@]12CC[C@@H](NCc1cccc(C)n1)CC2.O=C(O)C(F)(F)F | -11.86% |
| O=C(NCCSC1CCCC1)c1cnccn1 | 5.351% |
| CN(Cc1cn2c(n1)CN(C(=O)c1cccn1C)CC2)Cc1ccco1 | 10.07% |
| OCCCNC1CCc2cc3c(cc21)OCCO3 (centres undefined) | 0.5317% |
| Fc1ccccc1CC1CCN(Cc2cscn2)CC1 | 12.39% |
| O=C(c1cncc(N2CCC3(CCNCC3)CC2)n1)N1CCCC1 | 1.429% |
| CCC[C@H]1CN(CCS(C)(=O)=O)C[C@@H]1NC(=O)c1cccnn1 | 3.679% |
| Cn1cnc2c1C(COCC1CC1)CN(C(=O)c1cscn1)C2.O=C(O)C(F)(F)F (centres undefined) | -8.988% |
| Cc1cccc(C(C(=O)N(C)CCc2cn[nH]c2)N(C)C)c1 (centres undefined) | -40.91% |

| SMILES | Percent Effect |
| --- | --- |
| CC(Cn1cccn1)NC(=O)NCc1cccnc1 (centres undefined) | 125.3% |
| Nc1nccnc1C(=O)N(Cc1ccco1)CC1CCCO1 (centres undefined) | 3.477% |
| COC(=O)Cn1cccc(S(=O)(=O)N2CCC(C)CC2)c1=O | 3.954% |
| Cc1cccc(-c2nc(CN3CCn4c(nnc4C4CC4)C3)no2)c1 | 0.9786% |
| CCOc1ccccc1C(C(=O)O)N(C)Cc1nnc(C)o1 (centres undefined) | 103.2% |
| CCCN1CCN(Cc2cccc(OCC(N)=O)c2)[C@H]2CS(=O)(=O)C[C@H]21 | -4.749% |
| CC(C)(C)c1cn2nc(N3CCCC(Cn4cncn4)C3)sc2n1 (centres undefined) | 16.07% |
| CC(C)Cc1noc(CN2CCC(C(=O)NCC3CCCO3)CC2)n1 (centres undefined) | 11.96% |
| CCn1cnnc1CNC(=O)C1CCCN(Cc2cccc(F)c2)C1 (centres undefined) | 3.888% |
| COc1c(NC(=O)N(C)CCOc2ccc(F)cc2)c(C)nn1C | -9.317% |
| COc1ccc2cc(CNc3c(C)nn(C(C)C)c3C)ccc2c1 | -4.986% |
| CNC(=O)c1ccc(CN(C(=O)c2scnc2C)C2CC2)cc1 | 4.078% |
| CC(C(=O)NCCN1CCCCCC1)n1cncn1 (centres undefined) | 6.754% |
| CN1CCN(CC2CC2)C(=O)C12CCN(c1nccs1)CC2 | -15.71% |
| CCCn1ncc(C(=O)N2CCN([C@H]3CCCC[C@@H]3O)CC2)c1C | 2.84% |
| CCN(CC)Cc1nc(Cc2cccc(C(F)(F)F)c2)no1 | 107.6% |
| O=C(Nc1ccccc1)N1C(CO)[C@]2(O)CC[C@H]1CC2 (some centres undefined) | 93.37% |
| Cc1nc(Nc2nccs2)cc(C2CN(C(C)C)C2)n1 | 64.11% |
| CCCN1CCC(CC(=O)NCc2cc(C)nn2C)CC1 | -10.83% |
| Cc1cc2cc(C(=O)N[C@@H]3CC[C@@H](N4CCOCC4)[C@@H]3O)ccc2o1 | -19.97% |
| O=C(c1ccoc1)N1CCn2cnc(COCC3CC3)c2C1 | -6.66% |
| CC1(C)CN(CC(F)(F)F)CCN1CC(=O)NC1CC1 | -2.584% |
| Cc1csc(CN2CC[C@H]3C(=O)N(c4cccnc4)CCO[C@H]3C2)n1 | 6.542% |
| CC(C)(C)c1nnc(CN2CCOC(Cn3cccn3)C2)o1 (centres undefined) | -7.281% |
| O=c1[nH]nc(CCCN2CCOCC2)n1Cc1cccc(F)c1 | 102.2% |
| CCn1ncc(-c2nc3c[nH]n(CC)c-3n2)c1C | -16.08% |

| SMILES | Percent Effect |
| --- | --- |
| CN(C)c1ccc(CC(=O)N2C[C@H](C3CC3)[C@@H](N)C2)cc1 | -4.487% |
| Cn1c(CN2CCOCC2)cc(=O)c(O)c1CN1CCCCC1 | 117.1% |
| COc1ccc(-n2nc(C)c(C(C)=O)c2C)cc1C(N)=O | 0.6017% |
| Cc1nccn1C1CCCN(C(=O)c2ccc3nncn3c2)C1 (centres undefined) | 98.97% |
| CC(C)C(=O)N1CCC2(CN(CC3CCCC3)C2)C1.O=C(O)C(F)(F)F | -3.433% |
| O=C(c1cnc2[nH]c(=O)[nH]c(=O)c2c1)N1CCCC1C1CCCC1 (centres undefined) | -0.6345% |
| Cc1ccc(F)c2c1CCCN2C(=O)Cc1c(C)nn(C)c1C | -7.331% |
| CN(C)C(=O)COc1ccccc1CN1CCOC2(CCCC2)C1 | 35.78% |
| Cc1ccc(CN2Cc3nccn3CC(Cn3cncn3)C2)s1.O=C(O)C(F)(F)F (centres undefined) | 96.42% |
| Cn1ccnc1CN1C[C@H]2CN(S(=O)(=O)c3ccccc3)CCN2C1=O | 0.6101% |
| CCC(=O)N1CCCC(c2ncc3c(n2)CCN(C)C3)C1 (centres undefined) | 111.8% |
| COc1cccc(OCC(=O)N2CCC3(CC2)[C@H](O)C[C@@H]3OC)c1 | 6.956% |
| CC(C)NC(=O)c1ccc2nnc(C3CCN(C(=O)NC(C)C)C3)n2c1 (centres undefined) | 5.911% |
| O=C(c1ccsc1)N1CCC2(CCN2Cc2ccc(F)cc2)C1 (centres undefined) | -0.5147% |
| COc1cccc(CCC(=O)N2CCCC(n3cc(C)cn3)C2)c1 (centres undefined) | -1.259% |
| CCCNC(=O)c1ccc(NC(=O)c2cccc(OCC)c2)cc1 | 17.24% |
| COc1cc(NC(=O)C2CC(=O)N(c3cccc(F)c3)C2)ncn1 (centres undefined) | -6.208% |
| CCN(CCNC(=O)c1cccc(C)c1C)C1CC1 | 95.34% |
| Cc1nc(CN2CCCC(NCC(=O)Nc3cccnc3)C2)no1 (centres undefined) | -1.962% |
| c1ccc(CNC[C@H]2COCc3nc4cccnc4n32)cc1 | 10.55% |
| Cc1cccc(OCC(=O)N(C)C2CCN(CC3CCOC3)CC2)c1 (centres undefined) | -8.689% |
| CNC(=O)NC(=O)CCN1CCN(c2ccc(C(=O)OC)cc2)CC1C (centres undefined) | 121.7% |
| Cc1ccc(CN2Cc3nccn3CC(Cn3cccn3)C2)s1.O=C(O)C(F)(F)F (centres undefined) | 93.7% |
| O=C(CCS(=O)(=O)c1ccccc1)NC1CCOC2(CCOCC2)C1 (centres undefined) | 92.28% |
| NC(=O)c1ccc(S(=O)(=O)NC(=O)COc2ccc3c(c2)CCC3)cc1 | -8.361% |
| CCc1nnc(CNCC2CCCN2c2cccnn2)o1 (centres undefined) | 6.974% |

| SMILES | Percent Effect |
| --- | --- |
| CC(CNC(=O)c1cccc(C#N)c1)N1CCc2ccccc21 (centres undefined) | -2.298% |
| O=C(O)C(F)(F)F.O=C1CC[C@]2(CC[C@@H](NC3CCOCC3)CC2)N1Cc1ccccc1 | -21.38% |
| CCOc1c(Br)cc(CNC(C)c2nnc3n2CCC3)cc1OC (centres undefined) | -3.79% |
| CC(=O)N1CCN(c2nc3c(cnn3C(C)(C)C)c(=O)[nH]2)CC1 | -9.111% |
| CC(=O)N1CCN(c2cc(CCNC(=O)C(C)C)nc(C3CC3)n2)CC1 | 74.84% |
| CN(Cc1n[nH]c2c1CCCC2)c1cc(N2CCOCC2)nc(N)n1 | 14.47% |
| Cc1ccc(NC2CCN(C(=O)c3ccc4c(c3)CCC4)CC2)nn1 | 112.2% |
| Cn1nc(CNC(=O)c2ccc3c(c2)OCO3)c2c1CCOC2 | 123.8% |
| Cc1ccc(F)c(S(=O)(=O)NCc2cccc(CS(C)(=O)=O)c2)c1 | -5.265% |
| C[C@]1(O)CN(Cc2cccc(C(=O)O)c2)CC[C@@H]1Oc1cccc(F)c1 | 113.2% |
| Cc1n[nH]c(C2CN(C(=O)Cn3ccccc3=O)CCO2)n1 (centres undefined) | -1.768% |
| N#Cc1ccc(N2CCCC3(CCC(=O)N3CC3CC3)CC2)nc1.O=C(O)C(F)(F)F (centres undefined) | 105.4% |
| CNC(=O)c1ccnc(CC2COc3c(cccc3OC)C2)c1 (centres undefined) | 100.6% |
| Cc1ccccc1SC1CCN(C(=O)[C@@H]2C[C@@H](N)CN2)CC1 | -21.68% |
| Cc1ccc2c(c1)CN(C(=O)c1ccncc1)C(CN(C)C)CO2.Cl (centres undefined) | 112.6% |
| Cn1cc(N2C[C@@H]3CN(Cc4ccoc4)C[C@@H]3C2=O)cn1.O=C(O)C(F)(F)F | -5.785% |
| CC(=O)N1CCC(c2nnc3ccc(C(=O)NCC(C)C)cn23)C1 (centres undefined) | -18.5% |
| CN1CC[C@H]2[C@H](C[C@@H](Cn3cncn3)N2c2nccs2)C1 | -5.255% |
| CCOCC1CN(C(=O)c2cccn2C)Cc2cnn(CC3CC3)c21.O=C(O)C(F)(F)F (centres undefined) | -14.68% |
| CSCc1noc(CN2CCC3(CC2)CC(=O)N(CC(C)C)C3)n1 | 6.142% |
| Cc1cnn(CC2CCCN2Cc2nnc(C3CC3)n2C)c1 (centres undefined) | 103.3% |
| Cc1cc(C#N)ccc1S(=O)(=O)N1CCN(C)Cc2ccccc21 | 3.182% |
| c1ccc2cc(OCCN3CCOC(Cn4cncn4)C3)ccc2c1 (centres undefined) | 0.3629% |
| Cc1ncc(CN(C)CC(O)c2ccc(Br)cc2)s1 (centres undefined) | 5.745% |
| Cc1ccc(N2CCC3(CCC(=O)N3Cc3ccncc3)CC2)nn1.O=C(O)C(F)(F)F | 117.9% |
| O=C(NCc1cccnc1)c1ccc2nccn2c1 | 107.5% |
